A selection: hits, their analogues and other compounds. The true share with any hit is near 3.9%.
HIF activator = HIF pathway transcriptional activation | U2OS HRE-luciferase reporter, luminescence; normalized: DMSO 0%, desferrioxamine 100% | activation, % at 7.5 µM (by protocol) | 300,000 tested, 0.32% active;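 active = mean activation of at least 10% of the iron chelator positive control signal, with at least half of replicates also reaching 10%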
Yeast superoxide = caloric restriction mimetics inhibiting age-related superoxide in yeast. superoxide response (% of plate mean), % at 10 µM. 330,000 tested, 0.18% active. S. cerevisiae aged cells, superoxide DHE fluorescence; active compounds read low;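 active = superoxide response under a set limit, about three screen SD below normal, cut at about 65% in these data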;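 also: yeast aged for seven days with compound at 30 °C before DHE staining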
PLC-gamma1 inh = inhibitors of human phospholipase C gamma1; 370,000 tested, 0.84% active; purified PLC-gamma1, fluorogenic substrate, fluorescence; inhibition, % at 12.2 µM; P19174; AID 720700; in the data active = inhibition above about 9.5%
AHR act = activates the human aryl hydrocarbon receptor; P35869; AHR-responsive luciferase reporter cells, luminescence; activation, % at 5 µM; 320,000 tested, 2.5% active; in the data active = activation above about 47%
HGIII-sPLA2 inh = Inhibits HGIII-sPLA2 liposome hydrolysis, primary screen | Q9NZ20 | QFRET BODIPY PC-A2 liposome hydrolysis, fluorescence | inhibition, % at 12.2 µM | 370,000 tested, 0.56% active;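 active = inhibition above mean plus 3 SD of compounds lying within the high and low control bounds, cut at about 19% in these data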
PLC-beta3 inh = blocks human PLC-beta3 enzyme activity | Q01970 | Purified PLC-beta3, fluorogenic substrate, fluorescence | inhibition, % at 12.2 µM | 370,000 tested, 0.18% active; in the data active = inhibition above about 11%
AHR act confirm = confirmation of human aryl hydrocarbon receptor activators | shares compounds with AHR act | human cells, AHR-responsive luciferase reporter, luminescence | activation, % at 9 µM | 2,300 tested, 87% active | AID 2845; in the data active = activation above about 49%;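 also: HepG2 hepatoma cells carrying a DRE-driven firefly luciferase reporter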
PXR act counter = counter-screen for AHR activators: human PXR activators; shares compounds with AHR act; cell-based PXR reporter, luciferase luminescence; activation, % at 11.6 µM; 2,300 tested, 88% active; AID 434939; in the data active = activation above about 11%;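 also: human hepatoma DPX-2 cells expressing full-length human PXR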
Target sequence (O75469 whole entry, looked up): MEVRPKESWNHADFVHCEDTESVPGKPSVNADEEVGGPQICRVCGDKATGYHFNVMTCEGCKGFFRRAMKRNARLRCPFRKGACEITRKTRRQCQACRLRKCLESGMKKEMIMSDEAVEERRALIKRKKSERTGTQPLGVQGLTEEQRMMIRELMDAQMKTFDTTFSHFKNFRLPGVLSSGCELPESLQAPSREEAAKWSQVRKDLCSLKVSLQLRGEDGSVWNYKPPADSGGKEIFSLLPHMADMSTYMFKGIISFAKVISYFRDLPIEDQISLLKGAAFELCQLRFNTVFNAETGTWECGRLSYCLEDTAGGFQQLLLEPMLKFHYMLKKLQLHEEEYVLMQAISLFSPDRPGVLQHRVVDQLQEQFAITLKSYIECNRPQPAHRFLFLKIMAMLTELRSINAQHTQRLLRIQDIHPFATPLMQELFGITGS
Each line names hits and unclear results; the compound was inactive in the other large screens (follow-up assays come after a bar, where shown).

O=C(NC(=S)Nc1ccccc1N1CCCC1)c1cccc(F)c1	AHR act 80 | AHR act confirm 91 | PXR act counter 43
COc1ccc(Nc2nc3cc(C)ccc3cc2C#N)cc1	AHR act 107.6 | AHR act confirm 93.7 | PXR act counter 14.9
C=Cc1ccc(C(=O)N2CCC(n3nnc4ncccc43)CC2)cc1	none (no result: HIF activator, Yeast superoxide, AHR act)
COc1ccc(OC)c(/C=N/NC(=O)CNC(=O)c2ccc(S(=O)(=O)N3CCOCC3)cc2)c1	AHR act 125.1 | AHR act confirm inactive | PXR act counter inactive
COC(=O)[C@@]12CCCCC=C1N(CCc1ccc(Cl)cc1)C(=O)[C@H]2CC(=O)NCCCCc1ccccc1	none (no result: HIF activator, Yeast superoxide, AHR act)
COC(=O)[C@]12C[C@H](CC(=O)NCc3cccc4ccccc34)C(=O)N(Cc3cccc4ccccc34)C1=C[C@H](COCc1ccccc1)O[C@@H]2C	none (no result: HIF activator, Yeast superoxide, AHR act)
O=C(CCn1nnc2ccccc21)N1CCN(c2cccc(C(F)(F)F)c2)CC1	none (no result: HIF activator, Yeast superoxide, AHR act)
Cn1ccc2cc3c(cc21)CCN3C(=O)Nc1cccnc1	AHR act 118 (no result: HIF activator) | AHR act confirm 83 | PXR act counter 31
COCCCNC(=O)CSc1nnc(-c2ccncc2)n1-c1ccc(OC)cc1	none (no result: HIF activator, Yeast superoxide, AHR act)
Cc1ccc(NC(=O)C2OCCc3ccccc32)cc1 (stereo not given)	AHR act 117.9 | AHR act confirm 103.5 | PXR act counter 63.6
CN1CCSc2ccc(C(=O)Nc3ccc(Cl)cc3)cc21	AHR act 215.1 | AHR act confirm 135.3 | PXR act counter 70.2
Cc1ccc(F)c(NC(=S)Nc2cccc3ccccc23)c1	AHR act 94.4 | AHR act confirm inactive | PXR act counter 106.4
CCOC(=O)N1CCN(C(=O)CSc2nc3c([nH]c4ccccc43)c(=O)n2CC)CC1	AHR act 100.9 | AHR act confirm 94.4 | PXR act counter 54.0
O=C(Nc1ccc(Oc2ccccc2)cc1)c1ccc2nc([C@@H]3O[C@H](CO)[C@H](O)[C@H](O)[C@H]3O)[nH]c2c1	none (no result: HIF activator, Yeast superoxide, AHR act)
O=C(Cn1nnc(-c2ccncc2)n1)Nc1ccc(Oc2ccccc2)cc1	none (no result: HIF activator, Yeast superoxide, AHR act)
CCOC(=O)C1=C(C(=O)OCC)C2N(Cc3ccc(C#N)cc3)c3ccccc3[C@@]23C[C@@H](C(=O)OC)N(S(=O)(=O)c2ccccc2)C3=N1 (stereo not given in full)	none (no result: HIF activator, Yeast superoxide, AHR act)
Cc1ccc2nc(SCC(=O)Nc3ccc(F)c([N+](=O)[O-])c3)[nH]c2c1	AHR act 99 | AHR act confirm 114 | PXR act counter 27
COc1ccccc1COn1c(=O)c(-c2ccco2)[n+]([O-])c2ccccc21	none
COCCN1CCCc2nc(-c3ccc(Br)cc3)ccc21	none (no result: HIF activator, Yeast superoxide, AHR act)
O=c1[nH]c(C(F)(F)F)nc2ccc3ccccc3c12	none
CCn1c(=O)c(C)nn2c3ccccc3nc12	none
Cc1ccc(C)c(NC(=S)c2ccccn2)c1	AHR act 117.8 | AHR act confirm 105.5 | PXR act counter 25.9
Cc1cc(C)n2nc(-c3sccc3-n3cccc3)cc2n1	AHR act 93.2 | AHR act confirm 55.0 | PXR act counter 60.9
Cc1cc(C)nc(Nc2n[nH]c(-c3ccccc3C)n2)n1	AHR act 87.3 | AHR act confirm 130.9 | PXR act counter 45.3
COc1ccc(/C=N\NC(=O)Cc2cccs2)c(OC)c1OC	none (no result: HIF activator, Yeast superoxide, AHR act)
Cc1ccc(CN2CC=CS2(=O)=O)cc1	none (no result: HIF activator, Yeast superoxide, AHR act)
CCCCNC(=O)N1CCC(c2nc3ccc(Cl)cc3[nH]2)CC1	none (no result: HIF activator, Yeast superoxide, AHR act)
CC(=O)Nc1cccc(-c2nc3ccccc3s2)c1	AHR act 124 | AHR act confirm 99 | PXR act counter 20
COc1ccccc1Nc1nc2ccccc2[nH]1	AHR act 119 | AHR act confirm 63 | PXR act counter 35
COc1cc(C)nc(Nc2nc(C)c(C(C)=O)s2)n1	AHR act 108 | AHR act confirm inactive | PXR act counter 11
COCc1cc(=O)n2[nH]c(-c3cccc(Br)c3)cc2n1	AHR act 119.5 | AHR act confirm 115.0 | PXR act counter 12.8
CC(C)Cc1ccc(-c2cc3nc(NCCCn4ccnc4)ccn3n2)cc1	none (no result: HIF activator, Yeast superoxide, AHR act)
COc1ccc(CCNc2nc(-c3ccccn3)cs2)cc1OC	AHR act 85 | AHR act confirm 80 | PXR act counter 27
CCOc1ccc(NC(=O)CN(C)C(=O)c2cc(C)oc2C)cc1OCC	none
CC(=O)c1sc(NC(=O)CCS(=O)(=O)c2ccccc2)nc1C	none
C=CCN1C(=O)[C@H](CC(=O)NCCc2ccccc2OC)[C@@]2(C(=O)OCC)CCCC=C12	none (no result: HIF activator, Yeast superoxide, AHR act)
Cn1nc(NC(=O)C(F)(F)F)c2ncc(-c3ccc(Cl)cc3)nc21	AHR act 133.6 | AHR act confirm 130.7 | PXR act counter 37.1
C=CCNc1sc(C(=O)c2ccccc2)c(N)c1-c1nc2ccccc2s1	AHR act 131.9 (no result: PLC-gamma1 inh, HGIII-sPLA2 inh, PLC-beta3 inh) | AHR act confirm 89.7 | PXR act counter 43.5
COc1ccc(NC(=O)Nc2ccc(F)cc2)c(C)c1	AHR act 111.0 | AHR act confirm inactive | PXR act counter 25.4
C=CCOc1ccc(CNn2c(C)n[nH]c2=S)cc1OC	none
Cc1cc(=O)n(CC(=O)NC2CC2)c2c1c(C)nn2-c1ccccc1	AHR act 88 (no result: PLC-gamma1 inh, HGIII-sPLA2 inh, PLC-beta3 inh) | AHR act confirm 84 | PXR act counter 77
CCc1nc2oc3ccccc3c(=O)c2c(=O)n1-c1ccccc1	AHR act 99 | AHR act confirm 118 | PXR act counter 24
CC(C)N1CCC(C)(C(=O)Nc2ccc(-n3cccc3)cc2)C1 (stereo not given)	none (no result: HIF activator, Yeast superoxide, AHR act)
CON/C=C(\C=Nc1ccc(F)cc1)c1ncc(C(F)(F)F)cc1Cl	AHR act 89 | AHR act confirm 94 | PXR act counter 23
O=C1c2ccccc2C(=O)N1CCc1ccccn1	AHR act 99 | AHR act confirm 100 | PXR act counter 10
CCOCCc1nnc(NC(=O)c2ccc(OC)c(OC)c2)s1	AHR act 115 | AHR act confirm 81
Fc1ccc(-c2cnn3c(-c4ccncc4)ccnc23)cc1	AHR act 135 | AHR act confirm inactive | PXR act counter 27
COC(=O)c1cc(S(=O)(=O)N2CCN(c3cccc(C(F)(F)F)c3)CC2)cn1C	none (no result: HIF activator, Yeast superoxide, AHR act)
C=CCn1c(SCC(=O)N2CCOCC2)nc2c([nH]c3ccccc32)c1=O	AHR act 87.5 | AHR act confirm 91.8 | PXR act counter 76.7
CN1C(=O)/C(=C/c2ccccc2OCc2cccc(F)c2)NC1=S	AHR act 96.7 | AHR act confirm 74.1 | PXR act counter 34.9
C/C(=N\Nc1ccc(Cl)c(Cl)c1)c1ccc(-n2ccnc2)cc1	none
CCOC(=O)C1=C(COC(=O)COc2ccc(Br)cc2)NC(=O)NC1C (stereo not given)	none
Cn1/c(=N\NC(=O)c2ccccc2Cl)sc2ccccc21	AHR act 136 | AHR act confirm 126 | PXR act counter 53
Cn1c(/C=N/Nc2nc3ccccc3[nH]2)nc2ccccc21	AHR act 88, HGIII-sPLA2 inh 49 | AHR act confirm 60 | PXR act counter inactive
